Results on 15 compounds are retold here after PubChem BioAssay (EPA / NIEHS).

“And” between values parts separate entries of the source, which are not always exact repeats. Equal entries are not always repeated. Records with an inconclusive call do not appear. More than one record can exist for a structure, and the calls need not agree. The source made the active and inactive calls. How the source made its calls: active means hit-call score of the fitted dose curve at least 0.9, where 1 is the maximum; inconclusive means response in the unintended direction; inactive means score below 0.9.

Assay [1] has as its target human Peroxisome Proliferator-activated Receptor alpha (PPARa), PPARA (gene 5465) (UniProt Q07869). In words: NVS_NR_hPPARa: NovaScreen (NVS) Nuclear Receptor Binding Assay for human Peroxisome Proliferator-activated Receptor alpha (PPARa) (AID 2283359).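 Further: activity means loss of TR-FRET signal versus DMSO baseline.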 The procedure, abridged: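 Cell-free binding assay with extracted human protein, read by TR-FRET 1 h after chemical dosing. Loss of signal relative to DMSO baseline indicates binding. Primary screen used duplicate single concentration (25 uM); actives followed up in concentration series.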

In assay [2] the target is human Thyroid Receptor Alpha (TRa), THRA (gene 7067) (UniProt P10827). In words: NVS_NR_hTRa_Antagonist: NovaScreen (NVS) Nuclear Receptor Binding Assay for human Thyroid Receptor Alpha Antagonism (TRa) (AID 2283362).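 Further: activity is loss of signal relative to DMSO baseline.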 An outline of the steps:
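Cell-free AlphaLISA chemiluminescent binding read 1 h after dosing, antagonist mode; signal loss versus DMSO baseline. Primary screen in duplicate at 25 uM, then concentration series for actives.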

The target of assay [3] is Nuclear receptor subfamily 1 group I member 2 (Homo sapiens) (UniProt O75469). The experiment in a line: NVS_NR_hPXR: NovaScreen (NVS) Nuclear Receptor Binding Assay for human Pregnane X Receptor (PXR) (AID 2283365).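 Further: a drop in FRET signal versus DMSO baseline means the compound binds.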 An outline of the steps:
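Cell-free TR-FRET binding assay with extracted human PXR protein, read 2 h after dosing. Primary screen run in duplicate at 25 uM, actives followed in concentration series; loss of signal fitted against DMSO baseline.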

Assay [4] concerns the target guinea pig Sigma Receptor, Non-selective Binding, SIGMAR1 (gene 100135589) (UniProt Q60492). The experiment in a line: NVS_OR_gSIGMA_NonSelective: NovaScreen (NVS) Nuclear Receptor Binding Assay for guinea pig Sigma Receptor, Non-selective Binding (AID 2283367). An outline of the steps: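 Guinea pig brain membranes, cell-free radioligand binding; read 1 h after dosing by filter-based scintillation counting. Loss of signal vs DMSO baseline taken as displacement. Primary screen single concentration 25 uM in duplicate; actives retested in concentration series.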

Assay [5] concerns the target human Adenosine Transporter (Adot), SLC29A1 (gene 2030) (UniProt Q99808). The experiment in a line: NVS_TR_hAdoT: NovaScreen (NVS) Transporter Assay for human Adenosine Transporter (Adot) (AID 2283368). An outline of the steps:
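U937-derived membranes, cell-free radioligand binding, filter scintillation 1 h after dosing. 25 uM duplicate screen; hits (e.g. 30% inhibition) run in concentration-response up to 50 uM; loss of signal versus DMSO.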

Assay [6] has as its target Peroxisome proliferator-activated receptor gamma (Homo sapiens) (UniProt P37231). The experiment in a line: NVS_NR_hPPARg: NovaScreen (NVS) Nuclear Receptor Binding Assay for human Peroxisome Proliferator-activated Receptor gamma (PPARg) (AID 2283370). An outline of the steps: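 Cell-free fluorescence polarization binding to human PPARg protein, read 2 h after dosing. Primary screen in duplicate at 25 uM, actives followed in concentration series; loss of signal relative to DMSO scored.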

For assay [7], the target named is human Norepinephrine Transporter (NET), SLC6A2 (gene 6530) (UniProt P23975). The experiment in a line: NVS_TR_hNET: NovaScreen (NVS) Transporter Assay for human Norepinephrine Transporter (NET) (AID 2283377).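 Further: cell-free membrane protein extracted from CHO cells expressing human NET.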 The procedure, abridged: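 Radioligand binding to human NET in cell-free CHO-derived protein preparations, read by filter-based scintillation counting 1 hour after dosing. Loss of signal versus DMSO baseline indicated displacement; primary screening in duplicate at 25 uM, actives then titrated.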
human Norepinephrine Transporter (NET), SLC6A2 (gene 6530), sequence (P23975 whole entry, looked up): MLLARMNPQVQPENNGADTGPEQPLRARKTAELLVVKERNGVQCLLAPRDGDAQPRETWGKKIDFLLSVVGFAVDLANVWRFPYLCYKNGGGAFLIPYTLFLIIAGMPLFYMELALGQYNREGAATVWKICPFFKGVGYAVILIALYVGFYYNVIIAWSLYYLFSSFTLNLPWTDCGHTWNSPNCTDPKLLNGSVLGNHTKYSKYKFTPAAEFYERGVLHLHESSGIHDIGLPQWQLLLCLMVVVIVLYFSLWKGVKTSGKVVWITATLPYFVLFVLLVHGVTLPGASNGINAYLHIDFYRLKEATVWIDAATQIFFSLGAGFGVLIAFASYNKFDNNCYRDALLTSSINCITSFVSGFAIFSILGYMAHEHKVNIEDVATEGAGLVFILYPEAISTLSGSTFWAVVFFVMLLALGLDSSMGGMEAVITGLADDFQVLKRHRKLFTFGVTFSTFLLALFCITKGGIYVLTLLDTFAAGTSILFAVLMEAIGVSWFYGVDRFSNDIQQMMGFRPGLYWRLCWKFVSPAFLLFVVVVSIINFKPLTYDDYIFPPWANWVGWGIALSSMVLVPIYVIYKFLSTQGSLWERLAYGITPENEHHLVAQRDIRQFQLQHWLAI

Assay [8] deals with Estrogen receptor beta (Homo sapiens) (UniProt Q92731). In words: OT_ER_ERbERb_1440: Odyssey Thera (OT) 24-hour HEK293T Protein-Complementation Assay for Estrogen Receptor-beta/-beta Homodimer (AID 2283380).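 Further: fluorescence gain from ER beta LBD homodimer complementation read by laser scanning cytometry; scored as signal increase over DMSO baseline for both agonists and antagonists.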 An outline of the steps: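 HEK293T cells stably expressing human ER-beta LBD (aa 310-547) PCA homodimer pair, dosed 24 h; formaldehyde-fixed, Draq5-stained. Readout: increase in nuclear (agonist) or nuclear plus cytoplasmic (antagonist) fluorescence intensity versus DMSO, gain-of-signal fitting.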
Estrogen receptor beta (Homo sapiens), sequence (Q92731 whole entry, looked up, the tested form may be a part): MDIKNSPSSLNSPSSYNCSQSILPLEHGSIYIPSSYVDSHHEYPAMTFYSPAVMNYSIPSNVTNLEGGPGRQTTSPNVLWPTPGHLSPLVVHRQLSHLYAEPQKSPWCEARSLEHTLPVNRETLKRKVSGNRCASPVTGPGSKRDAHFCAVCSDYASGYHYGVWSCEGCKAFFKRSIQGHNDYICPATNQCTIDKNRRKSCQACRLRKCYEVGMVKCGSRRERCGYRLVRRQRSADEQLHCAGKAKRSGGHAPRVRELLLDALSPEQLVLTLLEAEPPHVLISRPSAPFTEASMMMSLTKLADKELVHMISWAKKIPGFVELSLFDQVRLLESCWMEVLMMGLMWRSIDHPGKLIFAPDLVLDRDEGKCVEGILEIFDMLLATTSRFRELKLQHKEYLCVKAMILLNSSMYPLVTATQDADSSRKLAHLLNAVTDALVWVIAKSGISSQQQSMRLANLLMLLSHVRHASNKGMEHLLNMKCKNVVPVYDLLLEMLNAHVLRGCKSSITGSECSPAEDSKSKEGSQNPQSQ

The next assay deals with PGR (gene 5241) (UniProt P06401). In words: NVS_NR_hPR: NovaScreen (NVS) Nuclear Receptor Binding Assay for human Progestron Receptor (PR) (AID 2283360).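 Further: active means loss of bound radioligand signal versus DMSO baseline.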 An outline of the steps:
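Competitive displacement of a labelled radioligand from T47D-derived receptor protein is measured in a cell-free format. Initial testing uses 25 uM in duplicate, with positive and negative controls on every plate.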

For assay [9], the target named is rat Androgen Receptor (AR), Ar (gene 24208) (UniProt P15207). In words: NVS_NR_rAR: NovaScreen (NVS) Nuclear Receptor Binding Assay for rat Androgen Receptor (AR) (AID 2283366). The procedure, abridged:
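Cell-free radioligand binding on extracts of prostate from testosterone-pretreated rats, read by filter-based scintillation counting 18 h after dosing. Loss of bound signal fitted positively versus DMSO; primary screen in duplicate at 25 uM, actives followed up in concentration series.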

Assay [10] has as its system guinea pig Dopamine Transporter (DAT), gene 100714898. In words: NVS_TR_gDAT: NovaScreen (NVS) Transporter Assay for guinea pig Dopamine Transporter (DAT) (AID 2283369).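 Further: active compounds lower bound radioligand signal relative to DMSO.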 The procedure, abridged:
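Guinea pig striatal membranes, cell-free radioligand binding with filter-based scintillation counting, read 2 h after dosing. Loss of signal versus DMSO baseline; single-concentration primary (25 uM) then concentration-response up to 50 uM.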

Assay [11] concerns rat Norepinephrine Transporter (NET), gene 83511. The experiment in a line: NVS_TR_rNET: NovaScreen (NVS) Transporter Assay for rat Norepinephrine Transporter (NET) (AID 2283373). The procedure, abridged: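 Rat forebrain membranes; radioligand binding measured by filter-based scintillation counting 1 hour after dosing. Loss of specific binding versus DMSO baseline scored; primary screen in duplicate at 25 uM, actives followed up in concentration series.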

For assay [12], the target named is mouse Estrogen Receptor alpha (Era), Esr1 (gene 13982) (UniProt P19785). The experiment in a line: NVS_NR_mERa: NovaScreen (NVS) Nuclear Receptor Binding Assay for mouse Estrogen Receptor alpha (Era) (AID 2283378).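 Further: hit means loss of bound radioligand signal relative to DMSO.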 The procedure, abridged: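 Cell-free radioligand competitive displacement binding, read by filter-based scintillation counting 18 h after dosing. Primary screen run in duplicate at 25 uM, actives retested in concentration series; loss of signal versus DMSO.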
mouse Estrogen Receptor alpha (Era), Esr1 (gene 13982), sequence (P19785 whole entry, looked up): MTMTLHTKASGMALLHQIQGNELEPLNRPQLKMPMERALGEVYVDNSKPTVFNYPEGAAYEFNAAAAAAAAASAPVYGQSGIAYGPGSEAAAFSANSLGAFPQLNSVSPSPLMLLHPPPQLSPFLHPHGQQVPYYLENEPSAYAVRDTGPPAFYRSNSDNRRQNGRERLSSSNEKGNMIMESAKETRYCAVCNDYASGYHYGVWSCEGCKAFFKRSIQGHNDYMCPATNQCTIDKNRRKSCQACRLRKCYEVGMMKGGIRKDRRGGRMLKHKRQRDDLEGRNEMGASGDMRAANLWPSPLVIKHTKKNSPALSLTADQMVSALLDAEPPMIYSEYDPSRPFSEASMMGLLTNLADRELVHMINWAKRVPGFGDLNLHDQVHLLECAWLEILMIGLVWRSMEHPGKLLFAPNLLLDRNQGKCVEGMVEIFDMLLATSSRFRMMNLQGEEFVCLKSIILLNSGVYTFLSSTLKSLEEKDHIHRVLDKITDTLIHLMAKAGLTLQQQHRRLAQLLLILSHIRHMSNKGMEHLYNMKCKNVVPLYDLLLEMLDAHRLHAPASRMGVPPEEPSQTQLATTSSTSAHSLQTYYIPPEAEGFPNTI

The target of assay [13] is Agonist Androgen Response Element (ARE), AR (gene 367) (UniProt P10275). The experiment in a line: OT_AR_ARELUC_AG_1440: Odyssey Thera (OT) 24-hour CHO-K1 Luciferase Assay for Agonist Androgen Response Element (ARE) (AID 2283379). An outline of the steps:
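Seed CHO-K1 cells; dose compounds for 24 h; add D-luciferin plus ATP in PBS; read luminescence. Signal increase relative to vehicle defines agonist activity, with at least 3 replicate wells per sample.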

Assay [14] has as its target Estrogen receptor beta (Homo sapiens) (UniProt Q92731). In words: OT_ER_ERbERb_0480: Odyssey Thera (OT) 8-hour HEK293T Protein-Complementation Assay for Estrogen Receptor-beta/-beta Homodimer (AID 2283357).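 Further: active means signal gain over DMSO baseline.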 An outline of the steps:
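Readout: increase in mean fluorescence intensity (nucleus for agonists; nucleus plus cytoplasm for antagonists) relative to DMSO, from a reporter-fragment complementation of human ER-beta LBD homodimer in HEK293T cells dosed 8 hours.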

guinea pig Sigma Receptor, Non-selective Binding, SIGMAR1 (gene 100135589), sequence (Q60492 whole entry, looked up): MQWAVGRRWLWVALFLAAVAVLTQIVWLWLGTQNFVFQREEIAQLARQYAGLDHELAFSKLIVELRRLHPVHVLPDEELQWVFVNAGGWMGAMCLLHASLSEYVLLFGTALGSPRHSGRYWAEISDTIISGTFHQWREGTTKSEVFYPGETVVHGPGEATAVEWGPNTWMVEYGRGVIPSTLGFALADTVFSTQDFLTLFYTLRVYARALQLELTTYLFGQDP
human Peroxisome Proliferator-activated Receptor alpha (PPARa), PPARA (gene 5465), sequence (Q07869 whole entry, looked up): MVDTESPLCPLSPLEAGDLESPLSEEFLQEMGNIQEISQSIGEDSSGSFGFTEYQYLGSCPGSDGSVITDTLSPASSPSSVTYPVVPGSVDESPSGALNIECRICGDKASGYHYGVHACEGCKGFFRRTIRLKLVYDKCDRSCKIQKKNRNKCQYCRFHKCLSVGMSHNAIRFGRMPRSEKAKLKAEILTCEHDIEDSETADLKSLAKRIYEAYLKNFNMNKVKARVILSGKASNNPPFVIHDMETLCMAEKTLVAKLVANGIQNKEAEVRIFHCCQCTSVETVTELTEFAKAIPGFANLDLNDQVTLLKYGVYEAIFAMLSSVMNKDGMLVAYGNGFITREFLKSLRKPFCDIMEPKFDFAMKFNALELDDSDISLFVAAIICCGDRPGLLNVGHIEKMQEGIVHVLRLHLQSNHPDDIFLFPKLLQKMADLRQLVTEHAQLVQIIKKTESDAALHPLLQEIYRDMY
Agonist Androgen Response Element (ARE), AR (gene 367), sequence (P10275 whole entry, looked up): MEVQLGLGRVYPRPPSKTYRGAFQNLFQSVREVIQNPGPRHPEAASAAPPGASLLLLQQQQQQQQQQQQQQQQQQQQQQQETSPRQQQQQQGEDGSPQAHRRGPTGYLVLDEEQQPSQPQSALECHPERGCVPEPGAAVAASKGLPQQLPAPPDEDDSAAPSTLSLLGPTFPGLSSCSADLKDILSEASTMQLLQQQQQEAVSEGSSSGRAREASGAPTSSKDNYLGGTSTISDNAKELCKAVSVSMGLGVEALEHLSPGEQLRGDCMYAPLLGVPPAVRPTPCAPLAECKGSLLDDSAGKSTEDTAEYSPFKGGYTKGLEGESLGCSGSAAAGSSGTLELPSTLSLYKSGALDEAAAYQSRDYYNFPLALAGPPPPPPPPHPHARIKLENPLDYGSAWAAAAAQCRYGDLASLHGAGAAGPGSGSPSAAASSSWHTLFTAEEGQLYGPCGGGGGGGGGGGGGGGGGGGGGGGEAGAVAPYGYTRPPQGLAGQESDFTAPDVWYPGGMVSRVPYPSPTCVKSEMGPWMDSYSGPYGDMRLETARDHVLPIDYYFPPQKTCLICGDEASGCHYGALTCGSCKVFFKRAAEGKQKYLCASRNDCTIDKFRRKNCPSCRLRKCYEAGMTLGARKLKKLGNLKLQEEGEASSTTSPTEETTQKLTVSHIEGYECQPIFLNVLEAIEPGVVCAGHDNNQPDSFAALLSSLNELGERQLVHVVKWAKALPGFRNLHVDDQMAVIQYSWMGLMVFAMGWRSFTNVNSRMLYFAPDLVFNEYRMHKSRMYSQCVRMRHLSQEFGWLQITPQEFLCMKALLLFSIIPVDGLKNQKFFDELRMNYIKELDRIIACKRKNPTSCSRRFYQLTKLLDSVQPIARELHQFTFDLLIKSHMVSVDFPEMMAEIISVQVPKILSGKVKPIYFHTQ
Nuclear receptor subfamily 1 group I member 2 (Homo sapiens), sequence (O75469 whole entry, looked up): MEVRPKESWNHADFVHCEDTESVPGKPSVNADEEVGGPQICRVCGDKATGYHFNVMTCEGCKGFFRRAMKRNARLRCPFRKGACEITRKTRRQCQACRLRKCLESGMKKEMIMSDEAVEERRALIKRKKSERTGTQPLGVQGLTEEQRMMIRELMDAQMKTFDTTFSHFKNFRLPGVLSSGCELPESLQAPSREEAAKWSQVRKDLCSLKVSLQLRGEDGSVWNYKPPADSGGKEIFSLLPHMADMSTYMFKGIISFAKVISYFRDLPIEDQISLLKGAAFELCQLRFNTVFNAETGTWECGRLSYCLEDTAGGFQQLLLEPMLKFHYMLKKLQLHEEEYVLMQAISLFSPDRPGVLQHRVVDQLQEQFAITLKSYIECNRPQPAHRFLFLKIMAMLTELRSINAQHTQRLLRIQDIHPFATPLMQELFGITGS
PGR (gene 5241), sequence (P06401 whole entry, looked up): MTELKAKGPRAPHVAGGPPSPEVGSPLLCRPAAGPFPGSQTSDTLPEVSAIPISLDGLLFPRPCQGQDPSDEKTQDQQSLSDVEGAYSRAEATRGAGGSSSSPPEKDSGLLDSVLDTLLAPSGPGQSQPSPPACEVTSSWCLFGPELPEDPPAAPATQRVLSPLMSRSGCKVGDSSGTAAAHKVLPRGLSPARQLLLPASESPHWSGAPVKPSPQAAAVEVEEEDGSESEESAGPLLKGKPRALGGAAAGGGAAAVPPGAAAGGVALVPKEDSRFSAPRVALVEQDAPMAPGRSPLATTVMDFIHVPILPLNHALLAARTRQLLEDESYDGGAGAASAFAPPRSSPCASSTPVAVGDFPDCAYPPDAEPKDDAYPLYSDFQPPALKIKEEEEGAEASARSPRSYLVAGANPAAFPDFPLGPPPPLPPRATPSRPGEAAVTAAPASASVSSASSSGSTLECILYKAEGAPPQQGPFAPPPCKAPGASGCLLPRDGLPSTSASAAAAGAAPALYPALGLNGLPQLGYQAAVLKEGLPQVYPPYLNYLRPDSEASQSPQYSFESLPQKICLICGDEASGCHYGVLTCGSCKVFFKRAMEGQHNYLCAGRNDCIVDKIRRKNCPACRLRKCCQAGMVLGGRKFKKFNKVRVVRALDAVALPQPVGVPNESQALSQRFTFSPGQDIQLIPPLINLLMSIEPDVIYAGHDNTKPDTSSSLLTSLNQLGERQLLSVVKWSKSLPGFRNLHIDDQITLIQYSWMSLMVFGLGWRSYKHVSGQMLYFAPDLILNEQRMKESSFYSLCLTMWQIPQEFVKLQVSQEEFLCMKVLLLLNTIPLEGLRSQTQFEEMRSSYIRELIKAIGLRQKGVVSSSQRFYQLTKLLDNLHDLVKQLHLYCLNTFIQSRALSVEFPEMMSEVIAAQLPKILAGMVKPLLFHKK

Turning to `S=C(S)NCCNC(=S)S.[Mn+2].[S-]C([S-])=NCCN=C([S-])[S-].[Zn+2]`, the AC50 – broadly, the concentration at which the activity in the assay is half-maximal – in assay [1] is 12.5 µM (active); in assay [2], 7.34 µM (active); in assay [3] it was 5.33 µM (active) and 1.52 µM (active); in [7], 269 nM (active). The compound was classed as inactive in assay [1], in [4], in assay [5], in assay [6], in assay [7] and in [8].
Regarding `CC(C)(c1ccc(O)cc1)c1ccc(O)cc1`, the AC50 in assay [1] was 0.105 µM (active); in the assay with PGR (gene 5241), 11.2 µM (active) and 8.49 µM (active); in [3], 8.08 µM (active) and 10.9 µM (active); in assay [9] it was 16.1 µM (active) [middle of 4 runs]; in [4], 8.43 µM (active); in assay [10] it was 8.77 µM (active) and 25.4 µM (active) and 11.6 µM (active). Also, the AC50 in [7] is 14.5 µM (active) [middle of 4 runs]. The result (with PGR (gene 5241); in assay [3]; in assay [4]; in assay [6]; in assay [11]; in assay [12]) was inactive. Moreover, the compound was called inactive in [13].
In the case of `CSC(=O)c1cccc2nnsc12`, the compound was classed as inactive in assay [13].
With `C[C@]12CC[C@@H]3c4ccc(O)cc4C[C@@H](CCCCCCCCCS(=O)CCCC(F)(F)C(F)(F)F)[C@H]3[C@@H]1CC[C@@H]2O` (some centres not stated), the call in assay [3], in assay [9], in assay [6], in assay [12] and in [13] was inactive. The AC50 in assay [5] is 9.12 µM (active); in assay [12], 3.4 µM (active) and 2.01 µM (active); in assay [13], 0.548 µM (active).
Regarding `CCNc1nc(N)nc(Cl)n1`, the compound was called inactive in assay [8].
As for `CCCOC(=O)NCCCN(C)C`, in [4], the AC50 was 11.3 µM (active).
As for `COc1nc(C)nc(NC(=O)NS(=O)(=O)c2ccccc2OCCCl)n1`, the compound was called inactive in [6].
`C#C[C@]1(O)CC[C@H]2[C@@H]3CCC4=CC(=O)CC[C@@H]4[C@H]3CC[C@@]21CC`: the result in [3], in assay [6] and in assay [12] was inactive.
In the case of `CC(C)(C)[C@@H](O)[C@@H](Cc1ccc(Cl)cc1)n1cncn1`, the call in [14] and in assay [8] was inactive. In addition, the AC50 in assay [10] is 4.16 µM (active).
Regarding `Oc1ccc(C(c2ccc(O)cc2)C(Cl)(Cl)Cl)cc1`, the AC50 is 6.82 µM (active) with PGR (gene 5241), 2 µM (active) in [10] and 4420 nM (active) in assay [7]. Moreover, the result in assay [2], in [6] and in assay [11] was inactive.
Turning to `CCOC(=O)C(C)Oc1ccc(Oc2nc3ccc(Cl)cc3o2)cc1` (configuration not stated), the outcome in assay [14], in [6] and in assay [8] was inactive.
Turning to `COC(=O)CSc1cc(N=c2sc(=O)n3n2CCCC3)c(F)cc1Cl`, the call in assay [9], in [13] and in [8] was inactive.
For the compound `COCCO`, the AC50 in [3] is 3.84 µM (active).
`O=C(c1ccccc1)C1CCCCC1`: the result in assay [1], in assay [3], in assay [9], in assay [10], in [6] and in assay [12] was inactive. Besides, the call in [13] was inactive. Moreover, the AC50 was 6.52 µM (active) in [9] and 0.527 µM (active) in assay [13].
With `O=C(O)c1ccccc1`, the outcome in assay [6], in [7] and in assay [12] was inactive.
